Bioassay records deposited in PubChem BioAssay by National Center for Advancing Translational Sciences (NCATS).
RORg inh = blocks mouse ROR gamma transcriptional activity. AID 2551. Potency, µM (series often up to 53.6 µM), inactives show at the highest dose activity change, negative = inhibition, actives largely listed as inhibitors. Drosophila S2 Gal4-RORgamma UAS-luciferase reporter, 20 h. actives 5.4% (n = 310,000); also: nearly all actives have a fitted effect of over 60% in size
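Drosophila S2 cells stably expressing Gal4-DBD/mouse RORγ fusion under metallothionein promoter plus UAS-luciferase; compound 1 h, then 700 uM CuSO4 induction for 20 h at ambient temperature; inhibition read as reduced luminescence.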
VP16 counter = inhibits Gal4-VP16 luciferase reporter, ROR gamma counter-screen. Drosophila S2 Gal4-VP16 UAS-luciferase, luminescence, 20 h. Potency, µM (top dose mostly 53.6 µM), without a hit: top-dose activity, negative = inhibition, usual class: inhibitors. actives 3.5% (n = 310,000);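 also: Gal4-VP16 expression switched on by copper sulfate through the metallothionein promoter; nearly all actives have a fitted effect of over 50% in size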
ELG1 repair inh = inhibitors of ELG1-dependent DNA repair in HEK293T cells | HEK293T ELG1-luciferase reporter, luminescence, 16 h; DNA damage induced by 5-fluorouridine | Potency, µM (titrated, usually from 46.1 µM), inactives show at the top dose activity change, negative = inhibition, usual class: inhibitors | actives 2.3% (n = 330,000) | AID 504467; also: nearly all actives have a fitted effect of over 55% in size
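Quantitative HTS, concentration-response format. 2,000 cells/well co-treated with 5-fluorouridine and compound, 16 hr in 5% CO2 at 37 °C; ONE-Glo luminescence read after 30 min.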
DT40 TDP1 no CPT = qHTS for Inhibitors of human tyrosyl-DNA phosphodiesterase 1 (TDP1): qHTS in cells in absence of CPT; DT40 Tdp1-/- hTDP1 cells, no CPT, ATP luminescence, 48 h; Potency, µM (titrated, usually from 46.2 µM), inactives show top-dose activity change, negative = growth inhibition, hits mostly inhibitors; actives 15% (n = 420,000); AID 686978, 2013; also: nearly all actives have a fitted effect of over 55% in size
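A cellular qHTS used chicken DT40 cells lacking endogenous Tdp1 but carrying stably transfected human TDP1. Compounds were applied without camptothecin, and cell growth kinetics were judged by ATP-dependent luminescence after ≥48 hr.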
12-LOX inh = inhibitors of human 12S-lipoxygenase ALOX12; purified 12hLO, xylenol orange hydroperoxide absorbance; AID 1671190; Potency, µM (doses to about 108 µM), inactives show top-dose activity change, negative = inhibition, usual class: inhibitors; P18054; actives 1.1% (n = 580,000)
Target sequence (P18054 whole entry, looked up): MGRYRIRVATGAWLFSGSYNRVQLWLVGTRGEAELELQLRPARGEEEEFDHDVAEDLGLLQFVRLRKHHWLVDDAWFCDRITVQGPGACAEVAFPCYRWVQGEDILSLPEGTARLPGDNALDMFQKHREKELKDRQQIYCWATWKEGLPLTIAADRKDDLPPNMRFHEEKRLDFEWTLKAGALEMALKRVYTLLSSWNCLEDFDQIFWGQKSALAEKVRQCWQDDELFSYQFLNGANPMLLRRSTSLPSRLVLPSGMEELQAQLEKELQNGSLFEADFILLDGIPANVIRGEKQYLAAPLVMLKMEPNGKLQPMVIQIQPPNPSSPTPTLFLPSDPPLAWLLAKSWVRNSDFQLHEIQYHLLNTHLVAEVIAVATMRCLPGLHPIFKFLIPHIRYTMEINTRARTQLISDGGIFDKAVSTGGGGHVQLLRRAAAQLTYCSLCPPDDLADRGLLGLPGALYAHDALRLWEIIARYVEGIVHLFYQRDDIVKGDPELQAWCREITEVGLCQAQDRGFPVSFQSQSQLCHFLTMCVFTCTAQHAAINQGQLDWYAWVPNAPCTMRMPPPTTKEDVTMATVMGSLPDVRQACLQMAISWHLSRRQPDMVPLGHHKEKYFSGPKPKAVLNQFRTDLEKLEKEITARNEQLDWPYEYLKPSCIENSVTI
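Hydroperoxide product was detected by ferrous iron/xylenol orange as the 573 to 405 nm absorbance ratio. Arachidonic acid at 40 uM (final) was turned over for 30 min at room temperature by 150 nM human 12hLO, pH 7.0 Hepes buffer, after 15 min compound preincubation.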
TDP1 cell CPT = growth inhibition of DT40 Tdp1-/-;hTDP1 cells with camptothecin (screen for TDP1 inhibitors); chicken DT40 Tdp1-/-;hTDP1 cells + 20 nM CPT, ATP luminescence, 48 h; Potency, µM (highest dose often 46.2 µM), for the others: top-dose activity change, negative = growth inhibition, usual class: inhibitors; actives 12% (n = 420,000); also: nearly all actives have a fitted effect of over 55% in size
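Chicken DT40 Tdp1-/- cells stably complemented with human TDP1 were seeded at 400 cells/well in medium containing 20 nM camptothecin, exposed to pin-transferred compounds, and grown at 37 °C for at least 48 hr. Viability was read as ATP luminescence.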
* hit, by the source's call; ? = inconclusive; / = no result shown; [ ] = remark or other dose. The list is not random: actives were taken first. Their share in the collection is about 15%. Calls follow the shape of the dose curve; as a rule, active = well fitted curve in the direction sought with a large enough effect; inconclusive = small, poorly fitted or top-dose-only effect, or another doubt; inactive = no such curve, though single readings can be large; an effect the other way counts as inactive or inconclusive. % is scaled to controls: 0 for no effect and ±100 for the full control effect; potency is read from the fitted curve at half-maximal effect.

SMILES	RORg inh	VP16 counter	ELG1 repair inh	DT40 TDP1 no CPT	12-LOX inh	TDP1 cell CPT
O=[N+]([O-])c1cccc(Br)c1	/	/	/	/	-8.0%	/
CCCCOc1ccccc1C1CC(=O)Nc2cc(OC)c(OC)cc21 (stereo not drawn)	/	/	/	?	-0.5%	?
CN(C)c1nccnc1OC1CCN(C(=O)CC2CCCC2)C1 (stereo not drawn)	/	/	/	/	16.6%	/
COc1cc(OC)cc(-c2c(Sc3ccccc3)c3cc(-c4cnc(N5CCOCC5)nc4)ccc3n2C)c1	/	/	/	?	-2.1%	-1.2%
Cc1cccc(NC(=S)N2CCCCC2)c1	?	17.8µM*	23.7%	?	?	?
COCC(=O)N[C@@H]1CN(S(C)(=O)=O)CC[C@@H]1c1nc(C)no1	/	/	/	/	43.9%	/
Cc1ccc(C(=O)N/C(=C/c2cn(-c3ccccc3)nc2-c2ccccc2)C(=O)O)cc1	5.0%	4.2%	15.9%	6.6%	1.7%	7.4%
COc1ccc(-c2nc(C(C)C)nc3c2CN([S+](=O)([O-])c2ccccc2)CC3)cc1	/	/	/	/	47.0%	/
CCOC(=O)c1cc2c(=O)n3cccc(C)c3nc2n(Cc2ccco2)c1=NC(=O)c1ccccc1	-3.7%	2.3%	-12.3%	?	?	29.1µM*
COc1ccc(S(=O)(=O)Nc2ccc3ccccc3c2)cc1C	-44.1%	?	?	?	4.8%	9.2µM*
CCN1CCN(c2ccc(S(=O)(=O)N3CCOCC3)cc2NC(=O)/C=C/c2ccc(OC)cc2OC)CC1	/	/	-10.3%	?	?	25.9µM*
CCOC(=O)C1(C)CCCN(C(=O)c2c(-c3ccccc3)noc2C)C1 (stereo not drawn)	/	/	/	?	-4.6%	13µM*
COc1ccc(C(=O)Nc2ccc(OCc3ccccc3)cc2)cc1[N+](=O)[O-]	19.1%	?	8.1%	2.2%	3.4%	?
O=C1CN(C(=O)c2cc(Br)c(Br)s2)c2ccccc2N1	21.7%	11.4%	?	13µM*	-15.0%	?
CCc1nncn1C1CCN(S(=O)(=O)c2ccc(C)c(C)c2)CC1	/	/	/	/	0.7%	/
CN(C)c1ccccc1-c1cc(NC=O)c2ncc(-c3cccc(C(F)(F)F)c3)n2c1	/	/	/	23.1µM*	?	?
O=C(/C=C/c1ccccc1)NC(=S)Nc1ccccc1	?	2µM*	?	?	?	-21.3%
CCN(CC)C(=O)c1oc2ccc(S(=O)(=O)N3CC(C)CC(C)C3)cc2c1C (stereo not drawn)	?	?	?	9.2µM*	-12.8%	4.11µM*
O=c1cc(-c2ccc(C(F)(F)F)cc2)oc2ccccc12	/	/	24.7%	?	-27.1%	-1.3%
O=C(NCCSc1ccc(Cl)cc1)c1ccc2c(c1)OCCCO2	/	/	/	/	-76.4%	/
CCOC(=O)c1cnc2c(C)cccc2c1NCCc1ccc(OC)c(OC)c1	3.8%	-11.8%	23.1µM*	23.1µM*	5.0%	16.4µM*
CCN(CC(=O)Nc1cc(Cl)ccc1C)C(=O)C1CCN(c2ncnc3sc(C)c(C)c23)CC1	/	/	/	6.51µM*	4.3%	18.4µM*
CCN1CCc2c(sc(NC(=O)c3ccc(S(=O)(=O)N(C)c4ccccc4)cc3)c2C(=O)NC)C1	?	?	?	20.6µM*	/	16.4µM*
